The structures appear in SMILES notation. Results filed as inconclusive are left out. Calls of active or inactive are those of the source. The calls were made as follows: active = hit-call score of the fitted dose curve at least 0.9, where 1 is the maximum; inconclusive = response in the unintended direction; inactive = score below 0.9.

The first assay is described as follows: Tanguay_ZF_120hpf_CFIN_legacy: (Legacy) Oregon State University Tanguay Lab 120 Hour Post-fertilization zebrafish Assay for Caudal Fin Malformation (AID 2283649). The method, boiled down: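 Binary presence or absence of caudal fin malformation at 120 hpf, read by brightfield microscopy, with DMSO as baseline. Larvae came from 5D wild-type embryos exposed statically from 6 hpf at 28C after pronase dechorionation.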
For `CCOC(=O)C(O)(c1ccc(Cl)cc1)c1ccc(Cl)cc1`, the compound was classed as inactive.
Turning to `CCC(C)c1cc([N+](=O)[O-])cc([N+](=O)[O-])c1O` (stereo unspecified), the result was inactive.
On the same count and under the same terms, the same measure for `CC(C)C(=O)OCC(C)(C)C(OC(=O)C(C)C)C(C)C` (stereo unspecified): “inactive”.
`Cc1cc(-c2ccc(N)c(C)c2)ccc1N`: the result was inactive.
Still for that read-out and setting: the same measure for `Nc1ccc(-c2ccc(N)cc2)cc1`: “inactive”; for `Cc1ccccc1O`: “inactive”; for `CCOCCOC(C)=O`: “inactive”.
Same read-out and setting: the same measure for `CCCCCCCCOC(=O)c1ccccc1C(=O)OCCCCCCCC`: “inactive”.
Regarding `Cc1ccc(O)c(C)c1`, the result was inactive.
For the compound `Oc1c(Cl)c(Cl)c(Cl)c(Cl)c1Cl`, the outcome was inactive.
In the case of `CN(C)CCO`, the result was inactive.
With `O=C(NC(=O)c1c(F)cccc1F)Nc1cc(Cl)c(OC(F)(F)C(F)F)c(Cl)c1`, the compound was called inactive.
Same read-out and setting: as for `CCC(C)(CC)c1cc(NC(=O)c2c(OC)cccc2OC)on1`, the entry is “inactive”.

A short description of the next assay: Tanguay_ZF_120hpf_PIG_legacy: (Legacy) Oregon State University Tanguay Lab 120 Hour Post-fertilization zebrafish Assay for Pigmentation Malformation (AID 2283650).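 Also: dechorionated Tropical 5D zebrafish embryos exposed singly from 6 to 120 hpf.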 The method, boiled down: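 Brightfield scoring of pigmentation malformation at 120 hpf, recorded as binary present/absent per larva. Exposure: dechorionated 5D wild-type embryos, one per well, static from 6 hpf at 28C, final DMSO 0.64% (vol/vol). Dead embryos not scored.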
Consider `C=CC(=O)NCNC(=O)C=C`, for which the result was inactive.
With `Cc1ccccc1[N+](=O)[O-]`, the result was inactive.
On the same count and under the same terms, as for `NS(=O)(=O)C(F)(F)C(F)(F)C(F)(F)C(F)(F)C(F)(F)C(F)(F)C(F)(F)C(F)(F)F`, the entry is “inactive”; as for `CCC(=O)O[C@H]1CC[C@H]2[C@@H]3CCC4=CC(=O)CC[C@]4(C)[C@H]3CC[C@]12C`, “inactive”.
The term AC50 denotes the midpoint of the concentration-response curve, whichever way the signal moves. On to `CC1=C2C[C@H]3[C@@H](CC=C4C[C@@H](O)CC[C@@]43C)[C@@H]2CC[C@]12O[C@@H]1C[C@H](C)CN[C@H]1[C@H]2C`, for which the AC50 was 20 µM (active).
In the case of `Cc1cc2c3c(c1)C(c1ccccc1)=N[C@@H](NC(=O)c1ccncc1)C(=O)N3CC2`, the compound was called inactive.
Still for that read-out and setting: the same measure for `Cc1cccc([N+](=O)[O-])c1`: “inactive”; for `Cc1ccccc1CO[C@@H]1C[C@@]2(C(C)C)CC[C@]1(C)O2`: “inactive”.
On to `CO/C=C(/C(=O)OC)c1ccccc1COc1cccc(C(F)(F)F)n1`, for which the AC50 was 19.7 µM (active).
Consider `O=C(O)C(F)(F)C(F)(F)C(F)(F)C(F)(F)C(F)(F)C(F)(F)C(F)(F)C(F)(F)F`, for which the call was inactive.
On the same count and under the same terms, the same measure for `N#Cc1ccc(N(CC(N)=O)CC(F)(F)F)cc1C(F)(F)F`: “inactive”.
Still for that read-out and setting: the same measure for `O=C(N[C@H]1CN2CCC1CC2)c1cc2ccoc2cn1`: “inactive”.
On to `C=CC(N)=O`, for which the result was inactive.
On the same count and under the same terms, the same measure for `CCNc1nc(NC(C)C)nc(SC)n1`: “inactive”.
With `Oc1ccc(C(c2ccc(O)cc2)(C(F)(F)F)C(F)(F)F)cc1`, the half-maximal activity concentration (AC50) was 56.9 µM (active).
Consider `CCOC(=O)C(O)(c1ccc(Cl)cc1)c1ccc(Cl)cc1`, for which the compound was classed as inactive.
In the case of `CCC(C)c1cc([N+](=O)[O-])cc([N+](=O)[O-])c1O` (stereo unspecified), the compound was classed as inactive.
The same measure, in the same setting: the same measure for `O=NN(c1ccccc1)c1ccccc1`: “inactive”; for `CC(C)C(=O)OCC(C)(C)C(OC(=O)C(C)C)C(C)C` (stereo unspecified): “inactive”; for `Cc1cc(-c2ccc(N)c(C)c2)ccc1N`: “inactive”.
Regarding `Cc1ccccc1O`, the result was inactive.
`CCOCCOC(C)=O`: the compound was called inactive.
For the compound `CCCCCCCCOC(=O)c1ccccc1C(=O)OCCCCCCCC`, the compound was classed as inactive.
`Cc1ccc(O)c(C)c1`: the outcome was inactive.
Same read-out and setting: the same measure for `Oc1c(Cl)c(Cl)c(Cl)c(Cl)c1Cl`: “inactive”; for `CN(C)CCO`: “inactive”.

A further assay in a line: Tanguay_ZF_120hpf_CIRC_legacy: (Legacy) Oregon State University Tanguay Lab 120 Hour Post-fertilization zebrafish Assay for Circulatory Malformation (AID 2283651). The gist of the method: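 Embryos are dechorionated at 4 hpf, plated one per well at 6 hpf, then held under static exposure at 28C until 120 hpf. Malformations are recorded as binary calls; mortality excludes other endpoints.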
For `C=CC(=O)NCNC(=O)C=C`, the call was inactive.
Same read-out and setting: the same measure for `Cc1ccccc1[N+](=O)[O-]`: “inactive”; for `NS(=O)(=O)C(F)(F)C(F)(F)C(F)(F)C(F)(F)C(F)(F)C(F)(F)C(F)(F)C(F)(F)F`: “inactive”.
Still for that read-out and setting: the same measure for `ClC1=C(Cl)[C@]2(Cl)[C@@H]3[C@@H](Cl)[C@H]4O[C@H]4[C@@H]3C1(Cl)C2(Cl)Cl`: “inactive”; for `Nn1cnnc1`: “inactive”; for `CCC(=O)O[C@H]1CC[C@H]2[C@@H]3CCC4=CC(=O)CC[C@]4(C)[C@H]3CC[C@]12C`: “inactive”.
Same read-out and setting: as for `CC1=C2C[C@H]3[C@@H](CC=C4C[C@@H](O)CC[C@@]43C)[C@@H]2CC[C@]12O[C@@H]1C[C@H](C)CN[C@H]1[C@H]2C`, the entry is “inactive”; as for `ClC1=C(Cl)[C@]2(Cl)[C@@H]3[C@H]4C[C@H]([C@@H]5O[C@H]45)[C@@H]3[C@@]1(Cl)C2(Cl)Cl`, “inactive”.
With `Cc1ccccc1CO[C@@H]1C[C@@]2(C(C)C)CC[C@]1(C)O2`, the compound was classed as inactive.
On to `CO/C=C(/C(=O)OC)c1ccccc1COc1cccc(C(F)(F)F)n1`, for which the AC50 is 9.76 µM (active).
As for `O=C(O)C(F)(F)C(F)(F)C(F)(F)C(F)(F)C(F)(F)C(F)(F)C(F)(F)C(F)(F)F`, the compound was called inactive.
For `O=C(N[C@H]1CN2CCC1CC2)c1cc2ccoc2cn1`, the call was inactive.
Still for that read-out and setting: the same measure for `C=CC(N)=O`: “inactive”.
The same measure, in the same setting: the same measure for `CCNc1nc(NC(C)C)nc(SC)n1`: “inactive”.
`Oc1ccc(C(c2ccc(O)cc2)(C(F)(F)F)C(F)(F)F)cc1`: the compound was classed as inactive.
Turning to `CCC(C)c1cc([N+](=O)[O-])cc([N+](=O)[O-])c1O` (stereo unspecified), the compound was called inactive.
On to `O=NN(c1ccccc1)c1ccccc1`, for which the result was inactive.
Regarding `CC(C)C(=O)OCC(C)(C)C(OC(=O)C(C)C)C(C)C` (stereo unspecified), the result was inactive.
In the case of `Cc1cc(-c2ccc(N)c(C)c2)ccc1N`, the compound was called inactive.
For the compound `Nc1ccc(-c2ccc(N)cc2)cc1`, the compound was classed as inactive.
The same measure, in the same setting: the same measure for `Cc1ccccc1O`: “inactive”; for `CCOCCOC(C)=O`: “inactive”; for `CCCCCCCCOC(=O)c1ccccc1C(=O)OCCCCCCCC`: “inactive”.
The same measure, in the same setting: as for `Cc1ccc(O)c(C)c1`, the entry is “inactive”; as for `Oc1c(Cl)c(Cl)c(Cl)c(Cl)c1Cl`, “inactive”.
Same read-out and setting: the same measure for `CN(C)CCO`: “inactive”; for `O=C(NC(=O)c1c(F)cccc1F)Nc1cc(Cl)c(OC(F)(F)C(F)F)c(Cl)c1`: “inactive”.

The values are drawn from PubChem BioAssay (EPA / NIEHS).
